# Tests used:
# Type in all cases: functional
# [1] = tested on: Plasmodium falciparum; assay: GSK_TCMDC: Inhibition of Plasmodium falciparum 3D7 in whole red blood cells, using parasite LDH activity as an index of growth. Test compounds present at 2uM
# [2] = tested on: Plasmodium falciparum; assay: GSK_TCMDC: Inhibition of Plasmodium falciparum Dd2 in whole red blood cells, using parasite LDH activity as an index of growth. Test compounds present at 2uM
# [3] = tested on: HepG2; assay: GSK_TCMDC: Percent inhibition of human HepG2 cell line. Test compounds present at 10uM.
Compound,Inhibition [1],Inhibition [2],Inhibition [3]
NC1=NC(Cc2ccccc2)(c2ccncc2)C(=O)N1CCCc1ccccc1 (centres undefined),86%,1%,1%
O=C(c1ccc(-c2cccc(-c3nc4cc(C(F)(F)F)ccc4[nH]3)c2)cc1)N1CCCCC1CN1CCC(O)C1 (centres undefined),100%,98%,29%
CCCCCN1CCCCC(NS(=O)(=O)c2ccc(C(=O)Nc3ccc(C(F)(F)F)cc3)cc2)C1.O=C(O)C(F)(F)F (centres undefined),89%,0%,34%
Oc1c(C(Nc2nc3ccccc3s2)c2ccc(OC(F)F)cc2)ccc2cccnc12 (centres undefined),92%,85%,62%
COc1ccc(-c2cccc(NC(=O)c3ccc(C#N)cc3)c2)cc1CNC(C)C.O=C(O)C(F)(F)F,100%,14%,25%
CC(C)CNc1c2c(nc3cnn(-c4c5c(nc6cn[nH]c46)CCCC5)c13)CCCC2,100%,0%,7%
N#Cc1ccc2[nH]c(-c3cc(-c4cccc(F)c4)cnc3N)nc2c1.O=C(O)C(F)(F)F,100%,93%,46%
CN(Cc1ccncc1)C(Cc1ccccc1)C1CCN(Cc2ccc(O)c(Cl)c2)CC1 (centres undefined),96%,97%,22%
Fc1ccc(NC(=S)NCCc2ccccc2)cc1,99%,0%,0%
CCN(CC)CCN(Cc1ccc(-c2ccc(C(F)(F)F)cc2)nc1)C(=O)Cn1c(SCc2ccc(F)cc2)nc(=O)c2sccc21.O=C(O)C(O)C(O)C(=O)O,96%,66%,43%
O=C(c1ccc(OCCn2ccnc2)cc1)N1CCC(c2ccc(Br)cc2)C1 (centres undefined),100%,99%,49%
Cc1ccc(S(=O)(=O)N(C)c2ccccc2C(=O)Nc2ccccc2Oc2ccccc2)cc1,98%,90%,5%
CCCCOc1cc(OC)c2ccccc2c1CCNCCCCNCCc1c(OCCCC)cc(OC)c2ccccc12.CS(=O)(=O)O,82%,82%,100%
C[C@H](Cc1ccc(OCCCCCCOc2ccc(C[C@@H](C)NC[C@H](O)c3cccc(Cl)c3)cc2)cc1)NC[C@H](O)c1cccc(Cl)c1.Cl,99%,99%,99%
CCC(C)(C)C1CCc2nc(N)nc(N)c2C1.Cl (centres undefined),95%,97%,71%
C[C@@H](N/C(=N\c1ccccc1Cl)Nc1ccc(C#N)cc1O)c1ccc(Br)cc1,98%,70%,33%
COc1ccc2nccc(NC(=O)C3(O)CCC(NCc4ccc5c(c4)NCCS5)CC3)c2n1.Cl (centres undefined),93%,64%,1%
O=C(NC1CCCCN(Cc2ccccc2O)C1)c1ccc(-c2ccccc2)cc1.O=C(O)C(F)(F)F (centres undefined),97%,61%,21%
O=C(O)C(F)(F)F.O=C1COC2(CN1C1CCN(Cc3ccc(O)cc3Cl)C1)c1ccccc1-c1ccccc12 (centres undefined),82%,70%,10%
CNC(=O)CNC(=O)COc1cccc2ccccc12,98%,0%,3%
CCc1cc(C(=O)c2cccc(C)c2)c(NC(=O)CN2CCN(C(=O)c3ccco3)CC2)s1,91%,85%,0%
CS(=O)(=O)c1ccc(-c2cc(C(F)(F)F)nc(N[C@@H]3CCCC[C@H]3OCc3ccccc3)n2)cc1,100%,99%,8%
COc1ccccc1CC1CCCN(C2CCC(NC(=O)c3cc4ccccc4[nH]3)CC2)C1 (centres undefined),98%,21%,23%
COc1ccc(CC(=O)NC(CCCN2CCC3(CC2)OCc2ccccc23)c2ccc(Cl)c(Cl)c2)cc1 (centres undefined),83%,53%,40%
O=C(/C=C/c1ccc(Cl)c(Cl)c1)NCCCCCN1CCCC(C(=O)Nc2ccc(F)c(Cl)c2)C1 (centres undefined),99%,2%,28%
CCCCCCCc1[nH]c2ccccc2c(=O)c1C,97%,96%,48%
C=Cc1sc(CNCCCNc2cc(=O)c3ccccc3[nH]2)c(C)c1Br,94%,35%,0%
CCC[C@@H]([C@@H](CC(C)C)C(=O)N[C@@H](CCCCNC(=O)OCc1ccccc1)C(=O)Nc1ncccn1)N(O)C=O,100%,98%,3%

# Reference: ChEMBL document CHEMBL1157539, “Thousands of chemical starting points for antimalarial lead identification” (Nature, 2010)
